The source of these data is PubChem BioAssay (NCATS).

As a reminder, the viability is a read-out of living cells in per cent, often relative to untreated cells.

A short description of test [1]: BET inhibitor-based combinations targeting novel dependencies in MECOM-rearranged (r) AML: SET-2 cell line (AID 2202231). Also: nearly all actives have a fitted effect of over 35% in size.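 As to viability: plate controls were DMSO treated cells for no effect and wells without cells for full effect.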 The note with it: SET-2 AML cells viability, CellTiter-Glo luminescence, 48 h; viability: hits give low values, concentration not given here. A digest of the protocol: (§1)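 Cells were plated at 500 per well and exposed to an 11-point dose series of each drug for 48 hr. Viability was measured by CellTiter-Glo luminescence, normalized to DMSO and empty-well controls, and summarized as AUC and per-cell-line Z-AUC.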

A short description of test [2]: BET inhibitor-based combinations targeting novel dependencies in MECOM-rearranged (r) AML: OCI-AML3 cell line (AID 2202232). Also: nearly all actives have a fitted effect of over 35% in size. The note with it: CellTiter-Glo luminescence, 48 h; Potency: OCI-AML3 viability; series mostly up to 46 µM. The gist of the method: as §1
(In general: ATP-based viability assays read luminescence as a measure of living cells.)

Test [3] can be described thus: BET inhibitor-based combinations targeting novel dependencies in MECOM-rearranged (r) AML: MV-4-11 cell line (AID 2202233). Also: nearly all actives have a fitted effect of over 45% in size. As to conditions: MV-4-11 AML viability, CellTiter-Glo luminescence, 48 h; series mostly up to 46 µM. The gist of the method:
(§2)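 Activity is given as area under the curve and as Z-AUC, mean-centred within each cell line. It comes from 11-point dose curves normalized to DMSO and empty wells. CellTiter-Glo luminescence was read after 48 hr drug exposure of 500 cells/well.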

Test [4] can be described thus: BET inhibitor-based combinations targeting novel dependencies in MECOM-rearranged (r) AML: UCSD-AML1 cell line (AID 2202235). Also: nearly all actives have a fitted effect of over 40% in size. As to conditions: UCSD-AML1 AML cells viability, CellTiter-Glo, 48 h; series mostly up to 46 µM. The gist of the method:
as §2

Test [5] can be described thus: BET inhibitor-based combinations targeting novel dependencies in MECOM-rearranged (r) AML: AML-191 cell line (AID 2202236; also: nearly all actives have a fitted effect of over 35% in size). The note with it: AML-191 viability, CellTiter-Glo luminescence, 48 h; series mostly up to 46 µM. The gist of the method: as §1
Test [6] in a line: BET inhibitor-based combinations targeting novel dependencies in MECOM-rearranged (r) AML: AML-194 cell line (AID 2202237; also: nearly all actives have a fitted effect of over 40% in size). The note with it: AML-194 (MECOM-r AML) viability, CellTiter-Glo, 48 h; series mostly up to 46 µM. A digest of the protocol: as §1
Test [7] can be described thus: BET inhibitor-based combinations targeting novel dependencies in MECOM-rearranged (r) AML: HNT-34 cell line (AID 2202234). Also: nearly all actives have a fitted effect of over 35% in size. The note with it: HNT-34 AML viability, CellTiter-Glo luminescence, 48 h; series mostly up to 46 µM. A digest of the protocol: as §2

Inconclusive results are not listed. Unmarked numbers belong to inactive results. Calls of active or inactive are those of the source. Calls follow the shape of the dose curve; as a rule, active = well fitted curve in the direction sought with a large enough effect; inconclusive = small, poorly fitted or top-dose-only effect, or another doubt; inactive = no such curve, though single readings can be large; an effect the other way counts as inactive or inconclusive.
Potency is read from the fitted curve at half-maximal effect.

In the case of `CCS(=O)(=O)Nc1ccc2[nH]c(O)c(C(=Nc3ccc(CN4CCCCC4)cc3)c3ccccc3)c2c1`, the Potency is 2630 nM (active) in test [1]; 235 nM (active) in test [2]; 29.5 nM (active) in test [3]; 833 nM (active) in test [4]; 66.1 nM (active) in test [5].
As for `C=CCNc1c(O)cc2c(O)c1C[C@@H](C)C[C@H](OC)[C@H](O)[C@@H](C)/C=C(/C)[C@H](OC(N)=O)[C@@H](OC)/C=C\C=C(\C)C(=O)N2`, the Potency is 4680 nM (active) in test [1]; 742 nM (active) in test [2]; 148 nM (active) in test [3]; 1320 nM (active) in test [4]; 5900 nM (active) in test [5]; 3320 nM (active) in test [6].
For `C/C=C(/C)C(=O)O[C@H]1C(C)=CC23C(=O)C(C=C(CO)[C@@H](O)[C@]12O)[C@H]1[C@@H](C[C@H]3C)C1(C)C` (some centres not stated), the Potency is 7420 nM (active) in test [1], 5.3 nM (active) in test [2], 52.5 nM (active) in test [3] and 1.9 nM (active) in test [4].
As to `C=C1C[C@@H]2CC[C@@]34C[C@H]5O[C@H]6[C@@H](O3)[C@H]3O[C@H](CC[C@@H]3O[C@H]6[C@H]5O4)CC(=O)C[C@@H]3[C@@H](OC)[C@@H](C[C@H](O)CN)O[C@H]3C[C@H]3O[C@@H](CC[C@@H]1O2)C[C@@H](C)C3=C`, the Potency in test [1] was 152 nM (active); in test [2] it was 1.5 nM (active); in test [3], 1.7 nM (active); in test [4], 1.1 nM (active); in test [5] it was 1.5 nM (active); in test [6], 1.9 nM (active).
Regarding `O=C1Cc2cc(C(=O)NC3C[C@H]4CC[C@@H](C3)N4S(=O)(=O)CC3CCN(CCCC(F)(F)F)CC3)c(Cl)cc2N1` (some centres not stated), in test [1], the viability was 107%. The Potency entry in test [2], in test [7], in test [4], in test [5] and in test [6] was “inactive” throughout.
For `CCCCC[C@H](O)/C=C/[C@H]1[C@H](O)CC(=O)[C@@H]1CCCCCCC(=O)O`, the viability in test [1] was 103%. For the same compound, the Potency is 9340 nM (active) in test [2], 16600 nM (active) in test [7] and 11800 nM (active) in test [4]. Further, the Potency entry in test [5] and in test [6] was “inactive” each time.
Consider `COc1cc2nccc(Oc3ccc(NC(=O)c4cn(C(C)C)c(=O)n(-c5ccc(F)cc5)c4=O)cc3F)c2cc1OC`, for which the viability in test [1] was 113%. Further, the Potency entry in test [2] and in test [6] was “inactive” in each case. The Potency in test [3] was 468 nM (active).
As to `Cc1cc(C)c2c(c1)[C@@H](N(Cc1cc(C(F)(F)F)cc(C(F)(F)F)c1)c1nnn(C)n1)CCCN2CC1CCC(C(=O)O)CC1` (some centres not stated), in test [1], the viability is 101%. For the same compound, the Potency in test [2] was 8330 nM (active); in test [7], 18600 nM (active). Besides, in test [4], the Potency result was “inactive”.
As for `C[C@@H]1CC(=O)Nc2cccc(-c3ccc4c(c3)c(-c3cnn(C)c3)nn4C)c2N1`, the Potency is 6610 nM (active) in test [1]; 6610 nM (active) in test [2]; 5250 nM (active) in test [3]; 2630 nM (active) in test [4]; 6610 nM (active) in test [6].
As for `COc1ccc2c(c1OC)C(=O)OC2[C@H]1c2c(cc3c(c2OC)OCO3)CCN1C` (some centres not stated), the Potency is 16600 nM (active) in test [1]; 20900 nM (active) in test [2]; 18600 nM (active) in test [3]; 13200 nM (active) in test [5]; 20900 nM (active) in test [6]. For the same compound, the Potency result in test [4] is “inactive”.
`C=CC[N+]1([C@H]2C[C@H]3[C@@H]4CC[C@H]5C[C@H](O)[C@@H](N6CCOCC6)C[C@]5(C)[C@H]4CC[C@]3(C)[C@H]2OC(C)=O)CCCC1`: the viability in test [1] was 115%. Besides, the Potency result in test [2], in test [7], in test [4], in test [5] and in test [6] was “inactive” throughout.
Regarding `CC[C@]12C=CCN3CC[C@@]4(c5cc([C@@]6(C(=O)OC)CC7C[C@@H](C(C)(F)F)CN(Cc8c6[nH]c6ccccc86)C7)c(OC)cc5N(C)[C@H]4[C@@](O)(C(=O)OC)[C@@H]1OC(C)=O)[C@@H]32` (some centres not stated), the Potency was 1660 nM (active) in test [1]; 296 nM (active) in test [2]; 417 nM (active) in test [3]; 468 nM (active) in test [4]; 372 nM (active) in test [5]; 332 nM (active) in test [6].
On to `Cc1ccc(NC(=O)NCc2ccc3c(c2)CN(C2CCC(=O)NC2=O)C3=O)cc1Cl` (configuration not stated), for which the Potency is 29.5 nM (active) in test [1]; 3 nM (active) in test [2]; 2.6 nM (active) in test [3]; 2.3 nM (active) in test [5]; 1.9 nM (active) in test [6].
On to `COc1ccc(S(=O)(=O)N2CCc3cccc(-c4ccncc4)c32)cc1`, for which the Potency in test [1] was 1660 nM (active); in test [2], 1050 nM (active); in test [3], 1180 nM (active); in test [4], 1180 nM (active); in test [5] it was 1050 nM (active); in test [6] it was 934 nM (active).
Consider `CCS(=O)(=O)N1CCC(C(C)n2c(C)c(C(=O)NCc3c(OC)cc(C)[nH]c3=O)c3ccccc32)CC1` (configuration not stated), for which the viability in test [1] was 108%. The Potency result in test [2], in test [7], in test [4], in test [5] and in test [6] was “inactive” each time.
For the compound `Cc1ccc(C(=O)N(CCCN)[C@@H](c2nc3cc(Cl)ccc3c(=O)n2Cc2ccccc2)C(C)C)cc1`, the Potency in test [1] was 105 nM (active); in test [2] it was 29.5 nM (active); in test [3], 41.7 nM (active); in test [4] it was 26.3 nM (active); in test [5], 41.7 nM (active); in test [6], 46.8 nM (active).
